The list shows a part of the results. Values without a mark were called inactive.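 The calls were made as follows: active = compounds whose bead fluorescence drops by more than 37 kMESF across the dose range, marking them as dye quenchers; inactive = the rest.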
Experiment: aptamer fluorescence quenchers, flow cytometry – biochemical, cherry pick 1, bead-based flow cytometry, artefact control for GRK2 RNA aptamer inhibitor project, dose response (AID 504521)
Conditions: Fluorescent RNA aptamer beads, quenching, hits give high values

SMILES	fluorescence change (kMESF span)
CCN1/C(=C/c2ccc3ccc(C)cc3[n+]2CC)Sc2ccccc21	-1.6 kMESF
COc1ccc(N2CCN(C(CNS(=O)(=O)c3ccc(C)cc3)c3ccccc3)CC2)cc1 (stereo not given)	7.4 kMESF
C=C(C)C(=O)Nc1cccc(C2=NOC3(C2)C[C@H](C(N)=O)N(C(=O)C(c2ccccc2)c2ccccc2)C3)c1 (stereo not given in full)	-3.5 kMESF
O=C(CCS(=O)(=O)c1ccc(Br)cc1)NCCc1ccc(Cl)cc1	10.9 kMESF
CCN1/C(=C\c2ccc3ccccc3[n+]2CC)Sc2cc(C)ccc21	8.1 kMESF

Reference: PubChem BioAssay AID504521 (NMMLSC, 2011)
